# Data reported in PubChem BioAssay (NCI).
# Several values for one entry are separate records, joined by “and”; a condition that tells them apart may be missing. Equal entries are not always repeated. Compounds without any hit were thinned out: in the full panel of roughly 83,000, 20% have a hit.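 96-well plates, one dose, 48 hours. Percent growth reported; active if below 10.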 Activity calls are given as the source filed them.
# System: TK-10 renal
# Test: NCI-60 one-dose screen, 48 h (100 = growth as untreated, 0 = no growth, -100 = all killed)
# Details: 10 µM unless noted
row,SMILES,growth
1,C[C@@H]1C[C@@H]2OC(=O)[C@]3(C)[C@H]2[C@@H](OC3(C)O)[C@]2(C)C(=O)C=C[C@@H]12 (some centres undefined),-7.81% [100 µM] (active) and -18.5% [100 µM] (active)
2,O=C1C=CC=C/C1=C1\N=C(c2ccccc2OCC(=O)c2ccc(Br)cc2)SS1,65.8% [100 µM] (inactive) and 57.6% [100 µM] (inactive)
3,O=c1c2ccccc2nc(-c2ccccc2)n1/N=C/c1ccccc1[N+](=O)[O-],66.7% [100 µM] (inactive) and 0.136% [100 µM] (active)
4,CC1CC(=O)N(N(C)C)C(C#N)(C#N)C1(C#N)C#N (centres undefined),-97.2% [100 µM] (active) and -90.4% [100 µM] (active)
5,CCOC(=O)c1cc(C)nc2c1c(=O)n(-c1ccccc1)c(=O)n2CCCCN1CCN(c2ncccn2)CC1,116% [100 µM] (inactive) and 111% [100 µM] (inactive)
6,C=CCn1c2c(c3ccccc3c1=O)C(=O)c1ccccc1-2,47.5% [100 µM] (inactive) and -35.9% [100 µM] (active)
7,CCCCCC(O)(CCCCC)CCCCCCCCC1=C(O)c2ccccc2C(=O)C1=O,0.969% [100 µM] (active) and -7.87% [100 µM] (active)
8,NC(=S)Nc1[nH]c(=S)nc2c1SC1=N/C(=C\c3ccco3)C(=O)N12,75.1% [100 µM] (inactive) and 26.4% [100 µM] (inactive)
9,CCC/C(Cl)=N/OC(=O)Nc1cccc(F)c1,-100% [100 µM] (active)
